Compound activity (PubChem BioAssay)
Shown is part of a subset that was picked to be rich in hits.
TTR transcr act: TTR transcription activators in neuroblastoma reporter cells, primary screen, cell-based, luminescence, SH-SY5Y, TTR promoter Gaussia luciferase | AID 1117267, 2014 | activation, % at 16.7 µM | hit rate 1.3% among 92,000 | 100% = recombinant luciferase protein wells;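 active = activation above the mean of all tested compounds plus 3 SD, cut at about 9.5% in these data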;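 note: cells exposed to compounds for one day before reading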
TTR inh HuH7: TTR promoter reporter inhibitors in hepatoma cells, counter-screen for TTR transcription activator project, cell-based, luminescence, HuH7 hepatoma; shares compounds with TTR transcr act; HuH7 TTR promoter-Gaussia luciferase reporter; inhibition, % at 16.7 µM; hit rate 4% among 1,100;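 active = average inhibition above the solvent-only control wells' mean plus 3 SD, cut at about 15% in these data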;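 note: inhibitors lower well luminescence so higher value means more inhibition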
TTR act confirm: TTR transcription activators, retest, confirmation, cell-based, luminescence, SH-SY5Y, triplicate; shares compounds with TTR transcr act; SHSY5Y TTR promoter Gaussia luciferase; 100% = purified Lucia enzyme wells, no cells; activation, % at 16.7 µM; 1,100 tested, under 10 active; AID 1117280, 2014;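 active = mean activation above a set limit taken from the earlier primary screen, cut at about 11% in these data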
Each line names hits and unclear results; the compound was inactive in the other large screens (follow-up assays come after a bar, where shown).

COc1cc(OC)cc(C(C)c2ccc(-c3ccccc3)cc2)c1 (centres undefined)	none
COc1ccc(C(=O)CSc2ncnc3nc[nH]c23)cc1	none
COC(=O)[C@]12C[C@H](CC(=O)N3CCCC3)C(=O)N(Cc3cccc4ccccc34)C1=C[C@H](C(C)C)O[C@@H]2C1CC1	none
CCN1C(=O)[C@H]2[C@H]3CN=C(SCc4ccc(Cl)cc4)N3[C@@](Cc3ccccc3)(C(=O)OC)[C@H]2C1=O	none
Nc1c(C(=O)NCC2CCCO2)c2nc3ccccc3nc2n1-c1ccccc1 (centres undefined)	TTR transcr act 11 | TTR inh HuH7 inactive | TTR act confirm inactive
O=C(CN1C(=O)c2ccccc2S1(=O)=O)NCc1ccccc1	none
CS(=O)(=O)N1c2ccccc2C[C@H]1Cc1cc2ccccc2o1	none
CCOC(=O)[C@]12CCCC=C1N(Cc1ccc(OC)cc1)C(=O)[C@@H]2CC(=O)N1CCN(C(=O)C2CC2)CC1	none
Cc1ccc(S(=O)(=O)NCC2Cc3ccccc3N2S(=O)(=O)c2ccc(C)cc2)cc1 (centres undefined)	none
COc1ccc(NC(=O)CCNC(=O)c2ccccc2)cc1S(N)(=O)=O	TTR transcr act 31 | TTR inh HuH7 inactive | TTR act confirm inactive
COCCN(CC(=O)Nc1cccc(C)c1C)C(=O)Cc1cccs1	none
CC(=O)c1ccc(N2C(=NC(=O)COc3ccccc3)SC3CS(=O)(=O)CC32)cc1 (centres undefined)	TTR transcr act 10 | TTR inh HuH7 inactive | TTR act confirm inactive
COc1ccccc1NC(=O)CSc1nc(=O)n2cc(C)ccc2n1	TTR transcr act 12 | TTR inh HuH7 inactive | TTR act confirm inactive
COc1ccc(C(C(=O)NCc2ccccc2)n2c(-c3ccncc3)nc3ccccc32)cc1 (centres undefined)	none
CC(C)(C)S(=O)(=O)N1C[C@@H]2C(=C(CCO)C[C@@H]3C(=O)N(c4ccccc4)C(=O)[C@@H]32)[C@H]1CCO	none
COc1cc(C(=O)NCCC(=O)NCCc2ccc(Cl)cc2)cc(OC)c1OC	none
COc1ccc(OCC(=O)Nc2ccc(S(=O)(=O)N3CCCCC3)cc2)cc1	none
O=C(CCNC(=O)c1ccccc1)Nc1ccc(F)c(Cl)c1	none
Cc1ccc(CN2CCCCC(NC(=O)Nc3ccccc3-c3ccccc3)C2=O)cc1 (centres undefined)	none
COc1ccc(S(=O)(=O)N(C)C[C@@H]2Oc3ccc(NS(C)(=O)=O)cc3C(=O)N([C@@H](C)CO)C[C@H]2C)cc1	none
CC(C)n1c(O)c(N=NC(=O)CNC(=O)CCc2ccccc2)c2ccccc21	none
CC1(C)CC(=O)C(C=NCCN2CCN(C(=O)c3ccccc3)CC2)=C(O)C1	none
CCOC(=O)C(Cc1ccccc1)P(=O)(OCC)OCC (centres undefined)	none
C[C@H]1C2CC(OC(=O)Nc3ccc(F)cc3)C(C2)[C@H]2CCCCN21 (some centres undefined)	none
CCOC(=O)[C@]12CCCC=C1N(CCCOC)C(=O)[C@@H]2CC(=O)N1CCC(c2ccccc2)CC1	none
COc1ccccc1N1CCN(C(=O)C(Sc2ccccc2)c2ccccc2)CC1 (centres undefined)	none
COc1ccc(/C=C/C(=O)NC2=NCCS2)c(OC)c1	none
CCCc1cc(=O)oc2cc(OCC(=O)NCCN3CCOCC3)c(Cl)cc12	none
CCCC1CCC2(CC1)CCC2OC(=S)NCc1cccc(F)c1 (centres undefined)	none
COc1ccc(S(=O)(=O)NCC(=O)N(CC(=O)NCc2ccco2)Cc2ccccc2)cc1	none
CCOC(=O)C(=O)Nc1ccccc1C(=O)OCC	none
COc1ccc2c(c1)N=C(c1[nH]c3ccccc3c1CCN1C(=O)c3ccccc3C1=O)[C@]2(O)CCN1C(=O)c2ccccc2C1=O	none
O=C(Cn1nc(C(F)F)cc1C1CC1)N1CCCC1	none
CCOC(=O)C(Cc1ccccc1)CP(=O)(OC)[C@@H](C)NC(=O)OCc1ccccc1 (some centres undefined)	none
CCCCCCCC(=O)NC1=NC(=O)C(C)(C)S1	TTR transcr act 12.6 | TTR inh HuH7 inactive | TTR act confirm inactive
O=C(NC1CCCCN(Cc2cccc(Cl)c2)C1=O)c1ccc(Cl)cc1Cl (centres undefined)	none
CC(C)C[C@H](NC1(C(=O)NC2CCCCC2)CCN(C)CC1)C(=O)NCC(c1ccccc1)c1ccccc1	none
CCCCCn1c(=O)c(Cc2ccccc2)c(O)c2ccccc21	none
CC1CN(Cc2ccccc2)c2nc3c(c(=O)n(CC(N)=O)c(=O)n3C)n2C1 (centres undefined)	TTR transcr act 13 | TTR inh HuH7 19 | TTR act confirm inactive
CCNc1ncnc2c1cnn2C1CCCO1 (centres undefined)	TTR transcr act 10.3 | TTR inh HuH7 inactive | TTR act confirm inactive
O=C(N/N=C\C=C\c1ccco1)c1cncc(Br)c1	TTR transcr act 13 | TTR inh HuH7 inactive | TTR act confirm inactive
CC(=O)Nc1sc2c(c1-c1nc3ccccc3s1)CNC2	none
O=C(NCc1ccccc1)NC(=O)c1ccc(Cl)cc1	TTR transcr act 25 | TTR inh HuH7 inactive | TTR act confirm inactive
CC(C)CN1C(=O)C[C@@]2(C(=O)N(C)c3ccc(NS(=O)(=O)C4CCCCC4)cc32)C1c1ccccc1 (some centres undefined)	none
FC(F)(F)c1cc(CNC2CCC23CCC(c2ccccc2)CC3)ccc1Cl (centres undefined)	none
CC1(c2nnnn2C2CCCCC2)CSCC(=O)N1CCc1ccc(O)cc1 (centres undefined)	none
Cc1ccc(CCNC(=O)C2CCC(CNc3c(N4CCCC4)c(=O)c3=O)CC2)cc1 (centres undefined)	none
Cn1cnc(Sc2ncnc3nc[nH]c23)c1[N+](=O)[O-]	TTR transcr act 37.9 | TTR inh HuH7 inactive | TTR act confirm inactive
COC(=O)[C@]12C[C@H](CC(=O)NCc3ccccc3)C(=O)N(Cc3ccc(Cl)cc3Cl)C1=C[C@H](C1CCCC1)O[C@@H]2C	none
Cc1nn(Cc2ccccc2)c(Cl)c1C(=O)NCCc1ccc(Cl)cc1	none
Cc1ccc(C(C)C)c(O)c1	none
O=C(OCC#CCSc1nnc(-c2ccc3ccccc3c2)o1)c1cccs1	none
CN(C)S(=O)(=O)c1cccc(NC(=O)CSc2nncn2C)c1	TTR transcr act 12 | TTR inh HuH7 inactive | TTR act confirm inactive
CCCCN1CC[C@@H](C)Oc2cc(Br)ccc2S1(=O)=O	none
COc1cc(C(=O)NCCCn2ccnc2)cc(OC)c1OC	none
c1ccc2c(c1)nc(NCc1ccc3c(c1)OCO3)n2CCN1CCOCC1	none
c1ccc(-n2ncc3c(NCCN4CCCCC4)ncnc32)cc1	none
C[C@H]1CCC/C=C/C(=O)c2c(cc(O)c(Cl)c2O)CC(=O)O1	none
COC(=O)c1cccc(Cn2ccc3ccc(-c4ccc5ccn(C(=O)c6ccc(C)cc6)c5c4)cc32)c1	none
COCCN(CC(=O)Nc1cccc(C)c1C)C(=O)c1ccc(S(=O)(=O)N2CCOCC2)cc1	TTR transcr act 9.8 | TTR inh HuH7 inactive | TTR act confirm inactive
O=C(NC1CCCCN(Cc2ccc(Cl)cc2)C1=O)c1ccc(F)cc1 (centres undefined)	none
Cc1noc(NC(=O)c2ccc(F)cc2)c1C#N	TTR transcr act 14.4 | TTR inh HuH7 inactive | TTR act confirm inactive
CSCCC(NC(=O)C1CCC(C)CC1)C(=O)O (centres undefined)	TTR transcr act 57.5 | TTR inh HuH7 inactive | TTR act confirm inactive
NC(=NC(=O)/C=C/c1ccccc1Br)N(CC#Cc1ccccc1)CC#Cc1ccccc1	none
CS/C(=C\[N+](=O)[O-])Nc1ccc(OC(F)(F)F)cc1	none
O=C(Nc1ccc(F)cc1)OCc1cn(Cc2ccc(F)c(F)c2)nn1	none
